The results in this text go back to PubChem BioAssay (NCATS).

Experiment [1] has as its target Estrogen receptor (Homo sapiens) (UniProt P03372). Description: qHTS assay for small molecule agonists of estrogen receptor alpha signaling (AID 588514; calls by dose curve;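 further: 0% = vehicle only and 100% = reference agonist; nearly all actives have a fitted effect of over 70% in size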). The method, boiled down:
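ER-alpha-UAS-bla GripTite HEK 293 cells in medium with 2% charcoal/dextran-treated FBS were treated with compound titrations at 37 C for 18 hrs; beta-lactamase reporter read by CCF4 fluorescence after 2 hrs at RT.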

The nature of experiment [2]: qHTS assay for small molecule antagonists of peroxisome proliferator-activated receptor delta signaling (AID 588535; active means well fitted inhibition curve with a large enough effect in the signal ratio, with a control signal flat, not every such curve was filed as active; the % refers to the signal ratio;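 on max response: cells co-treated with a PPAR-delta agonist as stimulator during compound exposure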). The settings on record: HEK293T PPARd-UAS-bla, beta-lactamase FRET ratio, 18 h; 460 nm channel. The method, boiled down:
(§1)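 Cells were seeded at 4000 per well in assay medium containing 2% charcoal/dextran FBS and held 5 hrs at 37 C. Compounds were then added for 18 hrs. CCF4 substrate was applied for 2 hrs at room temperature before fluorescence reading.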

The target in experiment [3] is Peroxisome proliferator-activated receptor delta (Homo sapiens) (UniProt Q03181). Described as above. The method, boiled down:
as §1

The target of experiment [4] is Peroxisome proliferator-activated receptor gamma (Homo sapiens) (UniProt P37231). Description: qHTS assay for small molecule agonists of peroxisome proliferator-activated receptor gamma signaling (AID 588536; active means well fitted curve in the direction sought with a large enough effect in the signal ratio, with a control signal flat, not every such curve was filed as active; the % refers to the signal ratio;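 further: 0% = DMSO basal wells and 100% = rosiglitazone at 2 µM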). The method, boiled down:
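GeneBLAzer PPAR-gamma-UAS-bla HEK293 cells in 1% charcoal/dextran-treated FBS medium were treated 16 h at 37 C with compounds. Beta-lactamase activity was read by CCF4 ratio (460/530 nm). Response was normalized to 2 uM rosiglitazone (100%) and DMSO, then Hill-fitted for EC50 and efficacy.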

The target of experiment [5] is Vitamin D3 receptor (Homo sapiens) (UniProt P11473). Description: qHTS assay for small molecule antagonists of vitamin D receptor signaling (AID 588541; calls by dose curve;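 further: receptor activated by calcitriol during compound treatment; series mostly up to about 77 µM; on the % scale 0 is the no-effect control and ±100 the full control effect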). The method, boiled down: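 VDR-UAS-bla HEK293T cells in 2% charcoal-stripped FBS were stimulated with 1-alpha,25-dihydroxyvitamin D3 (3 nM final) plus compound for 16 h at 37 C. The beta-lactamase CCF4 readout was normalized to 50 nM agonist and DMSO, and Hill fits gave IC50.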
Chain of Vitamin D3 receptor (Homo sapiens) (P11473 whole entry, looked up): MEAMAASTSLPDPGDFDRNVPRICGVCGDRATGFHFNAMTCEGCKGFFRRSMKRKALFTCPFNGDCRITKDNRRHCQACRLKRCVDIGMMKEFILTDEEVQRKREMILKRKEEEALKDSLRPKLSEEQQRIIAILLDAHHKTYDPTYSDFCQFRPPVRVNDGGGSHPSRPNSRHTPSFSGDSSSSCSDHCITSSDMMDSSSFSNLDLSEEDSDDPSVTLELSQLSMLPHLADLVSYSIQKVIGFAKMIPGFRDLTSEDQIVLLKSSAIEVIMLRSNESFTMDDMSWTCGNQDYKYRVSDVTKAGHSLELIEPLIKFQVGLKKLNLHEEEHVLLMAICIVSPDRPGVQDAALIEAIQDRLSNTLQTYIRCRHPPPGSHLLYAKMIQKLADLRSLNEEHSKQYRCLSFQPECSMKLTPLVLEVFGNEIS

A short description of experiment [6]: qHTS assay for small molecule agonists of retinoid X receptor alpha signaling (AID 588544; calls by dose curve;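 on activation: 0% = DMSO basal wells and 100% = reference agonist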). Conditions: HEK293T RXRa-UAS-bla, beta-lactamase reporter, 18 h; 530 nm emission.
Experiment [7] has as its target Retinoic acid receptor RXR-alpha (Homo sapiens) (UniProt P19793). Described as above.
Experiment [8] addresses Thyroid hormone receptor beta (Homo sapiens) (UniProt P10828). As to the kind of experiment: qHTS assay for small molecule agonists of thyroid hormone receptor beta signaling (AID 588545; calls by dose curve). Put shortly: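 Agonist-mode beta-lactamase reporter assay, HEK 293 cells, 2% charcoal/dextran FBS; cells plated 4 hrs, compound 18 hrs at 37 C, CCF4 2 hrs RT. Normalized to 10 nM T3 (100%) and DMSO (0%); Hill fit gives EC50, efficacy.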

A short description of experiment [9]: qHTS assay for small molecule antagonists of retinoid X receptor alpha signaling (AID 588546; active means well fitted inhibition curve with a large enough effect in the signal ratio, with a control signal flat, not every such curve was filed as active; the % refers to the signal ratio;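 further: cells stimulated with 9-cis-retinoic acid as agonist; on the % scale 0 is the no-effect control and ±100 the full control effect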). The settings on record: HEK293T RXRa-UAS-bla, beta-lactamase ratio, antagonist mode; measured here: W530 green channel, cytotoxicity proxy. Put shortly: (§2)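 Beta-lactamase reporter inhibition, read as CCF4 fluorescence ratio (ex 405, em 460/530 nm) after 2 h at RT. HEK293T UAS-bla cells, 2500/well, were stimulated with 9-cis-RA at 500 or 100 nM final alongside test compound for 18 h at 37 C.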

Experiment [10] concerns the target Retinoic acid receptor RXR-alpha (Homo sapiens) (UniProt P19793). The description is as above. The settings on record: HEK293T RXRa-UAS-bla, beta-lactamase ratio, antagonist mode. Put shortly: as §2
The target of experiment [11] is Thyroid hormone receptor beta (Homo sapiens) (UniProt P10828). As to the kind of experiment: qHTS assay for small molecule antagonists of thyroid hormone receptor beta signaling (AID 588547; active means well fitted inhibition curve with a large enough effect in the signal ratio, with a control signal flat, not every such curve was filed as active; the % refers to the signal ratio;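 further: cells stimulated with 0.4 nM T3 agonist during compound exposure; series mostly up to about 77 µM; on the % scale 0 is the no-effect control and ±100 the full control effect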). Conditions: TR-UAS-bla HEK293, beta-lactamase ratio, antagonist mode, 18 h. The method, boiled down:
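TR-UAS-bla GripTite HEK293 cells in 2% charcoal/dextran FBS medium; compounds 0.59 nM to 92 uM with T3 at 0.4nM final, 18 h at 37 C. Beta-lactamase read by CCF4 fluorescence (460/530 nm); Hill fits gave IC50 and efficacy.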

Experiment [12] in a line: qHTS assay for environmental chemicals that activate the Aryl hydrocarbon Receptor (AhR) signaling pathway (AID 651777). Further: % of control where 0% means no effect; nearly all actives have a fitted effect of over 15% in size. The settings on record: 1A2-DRE human hepatoma cells, luciferase, 24 h; activation: stronger effect = higher value. Put shortly:
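Measured luciferase activity, read 30 min after One-Glo addition at room temperature, from human hepatoma cells bearing a dioxin response element–CYP1A2 promoter reporter and exposed to compound for 24 hr at 37 C.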

Experiment [13] can be described thus: qHTS assay for small molecule agonists of the antioxidant response element (ARE) signaling pathway measured by Nrf2-dependant transcriptional activity (AID 720636; active means well fitted curve in the direction sought with a large enough effect in the repeat runs; an effect the other way counts as inactive or inconclusive;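 further: HepG2 cells with an ARE-driven luciferase reporter; % of control where 0% means no effect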). Put shortly:
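In HepG2 cells engineered with an Nrf2-responsive luciferase gene, ARE induction was quantified as luminescence after 16 hr compound treatment at 37 C.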

Experiment [14] can be described thus: qHTS assay for small molecule agonists of the antioxidant response element (ARE) signaling pathway measured by Nrf2-dependant transcriptional activity - cell viability counter screen (AID 720653; active means well fitted curve in the direction sought with a large enough effect in the repeat runs; an effect the other way counts as inactive or inconclusive; further: on the % scale 0 is the no-effect control and ±100 the full control effect). The settings on record: ARE-bla HepG2 viability, CellTiter-Glo ATP luminescence, 16 h; max response: stronger effect = lower value. The method, boiled down: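 ARE-bla HepG2 cells treated with compounds for 16 h at 37C; this counter screen measures viability as intracellular ATP by CellTiter-Glo luminescence after 30 min at room temperature.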

A short description of experiment [15]: qHTS assay for cell viability of HEK293 cells (AID 743288). Further: on the % scale 0 is the no-effect control and ±100 the full control effect; nearly all actives have a fitted effect of over 50% in size. Conditions: ATP luminescence (CellTiter-Glo), 18 h; max response: stronger effect = lower value. Put shortly:
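Parental HEK293 cells, 2,000 per well, preincubated at least 5 h at 37 C, then exposed to compounds in DMSO for 18 h at 37 C. Viability by CellTiter-Glo ATP luminescence after 30 min at room temperature.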

A short description of experiment [16]: qHTS assay for cell viability of the p53RE-bla HCT-116 cell line (AID 743292). Further: on the % scale 0 is the no-effect control and ±100 the full control effect; nearly all actives have a fitted effect of over 55% in size. The method, boiled down:
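Intracellular ATP of p53RE-bla HCT-116 cells measured by luciferase luminescence following 16 h compound incubation at 37 C; DMSO-only wells served as vehicle controls.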

The target in experiment [17] is Nuclear receptor subfamily 1 group I member 2 (Rattus norvegicus) (UniProt Q9R1A7). As to the kind of experiment: qHTS assay for small molecule activators of the rat pregnane X receptor (rPXR) signaling pathway (AID 651751; call rule not given here; further: 0% is about no effect). The settings on record: rPXR reporter cells, luciferase (One-Glo), 24 h.
Chain of Nuclear receptor subfamily 1 group I member 2 (Rattus norvegicus) (Q9R1A7 whole entry, looked up): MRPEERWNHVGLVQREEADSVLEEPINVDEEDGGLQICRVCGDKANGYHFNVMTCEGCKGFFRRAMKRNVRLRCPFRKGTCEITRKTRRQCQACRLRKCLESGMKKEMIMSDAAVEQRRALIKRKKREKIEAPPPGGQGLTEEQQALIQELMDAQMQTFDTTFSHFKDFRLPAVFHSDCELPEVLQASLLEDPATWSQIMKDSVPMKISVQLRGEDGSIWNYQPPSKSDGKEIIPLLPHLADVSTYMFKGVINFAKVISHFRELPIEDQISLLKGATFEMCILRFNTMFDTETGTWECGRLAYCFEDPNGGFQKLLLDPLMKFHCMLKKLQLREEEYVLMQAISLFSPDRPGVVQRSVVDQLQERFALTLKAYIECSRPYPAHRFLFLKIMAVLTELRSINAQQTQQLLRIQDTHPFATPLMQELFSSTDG
Experiment [18] is described as follows: qHTS assay for small molecule activators of the human pregnane X receptor (PXR) signaling pathway (AID 720659; call rule not given here; further: 0% is about no effect).
Experiment [19] is described as follows: qHTS assay for small molecule activators of the p53 signaling pathway (AID 651743; active means well fitted activation curve with a large enough effect in the signal ratio, not every such curve was filed as active; the % refers to the signal ratio; further: series mostly up to about 92 µM; % of control where 0% means no effect). The settings on record: HCT-116 p53RE-bla, beta-lactamase FRET ratio, 16 h; activation: stronger effect = higher value. Put shortly: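 HCT-116 p53RE-bla, 4,000 cells/well; 5 h settle; cpd/DMSO 16 h, 37 C; LiveBLAzer B/G 2 h RT; fluorescence intensity.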
The target in experiment [20] is Peroxisome proliferator-activated receptor alpha (Homo sapiens) (UniProt Q07869). Description: qHTS assay for small molecule agonists of the peroxisome proliferator-activated receptor alpha (PPARalpha) signaling pathway (AID 651778). Further: % of control where 0% means no effect. Conditions: PathHunter PPARalpha complementation, chemiluminescence, 6 h; max response: stronger effect = higher value. The method, boiled down: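 Enzyme-fragment complementation assay in which ligand-bound PPARalpha translocates and forms an active enzyme that generates chemiluminescence. Cells were plated overnight, exposed to compound for 6 hr at 37 C, and then given detection reagent for 60 min at room temperature.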
Chain of Peroxisome proliferator-activated receptor alpha (Homo sapiens) (Q07869 whole entry, looked up, the tested form may be a part): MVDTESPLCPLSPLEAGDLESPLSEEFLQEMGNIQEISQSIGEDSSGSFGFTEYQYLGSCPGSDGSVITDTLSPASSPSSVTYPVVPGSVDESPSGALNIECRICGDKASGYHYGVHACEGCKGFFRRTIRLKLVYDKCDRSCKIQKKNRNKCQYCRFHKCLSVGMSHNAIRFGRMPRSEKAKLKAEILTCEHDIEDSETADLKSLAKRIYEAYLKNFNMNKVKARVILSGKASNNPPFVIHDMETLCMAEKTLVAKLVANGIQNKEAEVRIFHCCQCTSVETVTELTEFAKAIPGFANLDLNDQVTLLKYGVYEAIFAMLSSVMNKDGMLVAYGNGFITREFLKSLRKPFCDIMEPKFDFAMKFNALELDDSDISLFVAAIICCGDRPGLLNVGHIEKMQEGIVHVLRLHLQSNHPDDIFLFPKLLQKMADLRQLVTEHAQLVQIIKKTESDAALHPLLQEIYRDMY

Results filed as inconclusive are left out. Active and inactive are the calls of the source. Unless noted, the call rests on the fitted dose curve; in most records, active means well fitted curve in the direction sought with a large enough effect; inconclusive means small, poorly fitted or top-dose-only effect, or another doubt; inactive means no such curve, though single readings can be large; an effect the other way counts as inactive or inconclusive.

Chain of Estrogen receptor (Homo sapiens) (P03372 whole entry, looked up): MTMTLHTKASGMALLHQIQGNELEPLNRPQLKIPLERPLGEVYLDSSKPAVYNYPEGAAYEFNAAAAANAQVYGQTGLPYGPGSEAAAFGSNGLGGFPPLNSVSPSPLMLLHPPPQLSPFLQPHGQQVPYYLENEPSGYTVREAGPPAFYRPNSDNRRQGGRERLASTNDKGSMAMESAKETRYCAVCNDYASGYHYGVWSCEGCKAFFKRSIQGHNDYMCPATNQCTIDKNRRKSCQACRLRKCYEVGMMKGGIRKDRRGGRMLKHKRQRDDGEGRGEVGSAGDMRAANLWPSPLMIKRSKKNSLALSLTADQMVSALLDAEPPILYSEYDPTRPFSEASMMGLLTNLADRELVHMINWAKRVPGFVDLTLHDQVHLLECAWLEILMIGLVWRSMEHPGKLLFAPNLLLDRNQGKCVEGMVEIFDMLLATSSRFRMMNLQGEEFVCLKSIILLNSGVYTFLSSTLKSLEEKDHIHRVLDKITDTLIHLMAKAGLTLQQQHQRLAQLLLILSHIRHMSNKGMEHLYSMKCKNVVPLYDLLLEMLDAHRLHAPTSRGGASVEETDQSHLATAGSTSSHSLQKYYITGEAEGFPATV
Chain of Retinoic acid receptor RXR-alpha (Homo sapiens) (P19793 whole entry, looked up): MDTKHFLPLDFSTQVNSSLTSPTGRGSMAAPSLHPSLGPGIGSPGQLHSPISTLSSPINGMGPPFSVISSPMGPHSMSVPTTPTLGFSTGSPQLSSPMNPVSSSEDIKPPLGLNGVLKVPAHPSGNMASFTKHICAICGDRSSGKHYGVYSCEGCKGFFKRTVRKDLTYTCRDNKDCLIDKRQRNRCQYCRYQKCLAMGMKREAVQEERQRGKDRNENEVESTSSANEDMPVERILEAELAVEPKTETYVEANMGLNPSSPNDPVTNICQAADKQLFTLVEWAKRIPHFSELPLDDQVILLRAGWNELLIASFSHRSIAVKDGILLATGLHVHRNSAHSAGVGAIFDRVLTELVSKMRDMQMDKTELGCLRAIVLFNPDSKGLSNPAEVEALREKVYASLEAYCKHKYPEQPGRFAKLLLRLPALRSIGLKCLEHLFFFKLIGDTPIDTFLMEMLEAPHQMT
Chain of Peroxisome proliferator-activated receptor gamma (Homo sapiens) (P37231 whole entry, looked up): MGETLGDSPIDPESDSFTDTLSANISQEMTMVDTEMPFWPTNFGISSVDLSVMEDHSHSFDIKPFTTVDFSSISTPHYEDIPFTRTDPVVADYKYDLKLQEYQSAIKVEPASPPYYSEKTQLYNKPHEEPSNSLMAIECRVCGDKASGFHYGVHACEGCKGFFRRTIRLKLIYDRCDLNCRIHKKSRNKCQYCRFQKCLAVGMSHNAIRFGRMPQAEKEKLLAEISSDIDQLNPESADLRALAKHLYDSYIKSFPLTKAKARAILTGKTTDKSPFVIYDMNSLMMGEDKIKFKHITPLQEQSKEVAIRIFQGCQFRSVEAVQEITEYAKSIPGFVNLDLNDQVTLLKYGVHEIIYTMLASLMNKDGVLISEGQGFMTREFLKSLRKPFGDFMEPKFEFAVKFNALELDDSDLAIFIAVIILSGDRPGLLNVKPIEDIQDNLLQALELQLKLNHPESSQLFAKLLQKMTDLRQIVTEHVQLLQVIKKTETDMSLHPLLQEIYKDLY
Chain of Peroxisome proliferator-activated receptor delta (Homo sapiens) (Q03181 whole entry, looked up): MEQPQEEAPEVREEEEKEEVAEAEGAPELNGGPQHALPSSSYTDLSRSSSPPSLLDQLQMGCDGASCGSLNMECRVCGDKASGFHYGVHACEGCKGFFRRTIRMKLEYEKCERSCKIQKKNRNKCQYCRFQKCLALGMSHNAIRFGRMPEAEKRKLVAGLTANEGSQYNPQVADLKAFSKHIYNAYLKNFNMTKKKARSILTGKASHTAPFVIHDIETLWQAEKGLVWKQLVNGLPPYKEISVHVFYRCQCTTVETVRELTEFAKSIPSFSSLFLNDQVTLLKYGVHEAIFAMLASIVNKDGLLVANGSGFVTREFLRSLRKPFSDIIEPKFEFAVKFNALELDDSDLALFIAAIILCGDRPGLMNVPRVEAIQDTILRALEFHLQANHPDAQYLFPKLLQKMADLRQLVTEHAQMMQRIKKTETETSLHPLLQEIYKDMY
Chain of Thyroid hormone receptor beta (Homo sapiens) (P10828 whole entry, looked up): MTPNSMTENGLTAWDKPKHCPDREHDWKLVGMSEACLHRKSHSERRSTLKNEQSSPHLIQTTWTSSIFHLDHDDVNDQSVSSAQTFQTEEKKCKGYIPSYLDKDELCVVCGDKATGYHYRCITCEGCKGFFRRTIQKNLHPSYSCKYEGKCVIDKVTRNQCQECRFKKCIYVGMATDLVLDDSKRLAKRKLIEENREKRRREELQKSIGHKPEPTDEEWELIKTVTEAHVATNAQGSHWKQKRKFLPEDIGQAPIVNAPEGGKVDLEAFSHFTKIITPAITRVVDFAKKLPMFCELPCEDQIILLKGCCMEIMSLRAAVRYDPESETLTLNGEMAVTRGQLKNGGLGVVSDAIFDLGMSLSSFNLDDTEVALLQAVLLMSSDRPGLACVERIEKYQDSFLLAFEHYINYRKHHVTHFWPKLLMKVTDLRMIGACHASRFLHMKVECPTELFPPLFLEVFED

Take `C1CCC2(CCCCO2)OC1`: the Potency entry in experiment [1], in experiment [3], in [5], in experiment [7], in [8] and in experiment [13] was “inactive” in each case. Further, in experiment [16], the Potency entry was “inactive”. Moreover, the max response is 51.5% in experiment [2]; -20.2% in experiment [6]; -9.54% in experiment [9]; -3.1% (inactive) in experiment [10]; 2.39% (inactive) in experiment [14]; 3.07% (inactive) in experiment [15]. For the same molecule, the max response in [17] was -2.06% (inactive). In addition, the molecule was classed as inactive in experiment [4] and in experiment [18]. For the same molecule, the activity change % (negative = inhibition) in experiment [11] is 7.84% (inactive). In addition, the activation in experiment [12] was 0.829% (inactive).
For the molecule `c1ccc(B(c2ccccc2)c2ccccc2)cc1`, the Potency entry in [1], in [3], in [5], in experiment [7], in [8] and in [13] was “inactive” in each case. In addition, the Potency entry in experiment [16] was “inactive”. Further, the max response in [2] is -3.44%; in [6], 7.43%; in experiment [9], 3.4%; in experiment [10] it was -24.3% (inactive); in [14], -1.71% (inactive); in experiment [15], -15.9% (inactive). Also, the max response in [17] is 1.02% (inactive). Also, the result in experiment [4] was inactive. In addition, the results for the activation in experiment [19] and in experiment [12] were -0.854% (inactive) and 1.54% (inactive), respectively.
With `Cc1nn(C)c(Oc2ccccc2)c1/C=N/OCc1ccc(C(=O)OC(C)(C)C)cc1`, the Potency entry in experiment [1], in experiment [13] and in experiment [16] was “inactive” in each case. The max response in experiment [6] was -10.3%; in experiment [20], 2.08% (inactive). The activity change % (negative = inhibition) in experiment [11] is -18.8% (inactive). For the same molecule, the activation in experiment [19] is 9.47% (inactive). Besides, the molecule was called inactive in experiment [18].
With `Cc1c(Cl)cccc1Cl`, the Potency result in experiment [1], in experiment [7], in experiment [8], in experiment [13] and in experiment [16] was “inactive” in each case. Besides, the molecule was classed as inactive in experiment [4] and in [18]. In addition, the max response in experiment [6] was -9.08%; in experiment [9], -1.12%; in experiment [10] it was -5.5% (inactive); in experiment [20], -1.42% (inactive); in experiment [14], -14.1% (inactive); in [15], -7.06% (inactive). In experiment [17], the max response is -2.7% (inactive). Moreover, in experiment [11], the activity change % (negative = inhibition) is -11.7% (inactive). Further, the activation in experiment [12] is -0.186% (inactive).
`O=C(OCC1CCC2OC2C1)C1CCC2OC2C1` (centres undefined): the Potency result in experiment [1], in experiment [3], in experiment [5], in [7], in experiment [8] and in [13] was “inactive” each time. Besides, in experiment [16], the Potency entry was “inactive”. Also, the max response in experiment [2] was -2.67%; in [6], -10.9%; in experiment [9], 1.3%; in [20], 0.673% (inactive); in experiment [14], -4.32% (inactive); in [15], -11.2% (inactive). Also, the max response in experiment [17] is 1.7% (inactive). In addition, the result in experiment [4] and in [18] was inactive. Besides, the activity change % (negative = inhibition) in experiment [11] is 1.74% (inactive). Moreover, the figures for the activation in [19] and in [12] were 2.61% (inactive) and 1.05% (inactive), respectively.
As to `CCc1c(C(=O)O)c(=O)cnn1-c1ccc(Cl)cc1`, the Potency entry in experiment [1], in [3], in experiment [13] and in [16] was “inactive” each time. In addition, the max response in experiment [2] was 48.3%; in experiment [9] it was -1.3%; in [10] it was 7.37% (inactive); in experiment [20] it was 3.7% (inactive); in experiment [14], -3.97% (inactive); in experiment [15], -15.5% (inactive). The max response in experiment [17] was -1.29% (inactive). For the same molecule, the molecule was classed as inactive in experiment [4] and in experiment [18]. Further, the activity change % (negative = inhibition) in [11] is 4.34% (inactive). The activation in [19] is 1.9% (inactive); in experiment [12], 0.0279% (inactive).
